# Results with a measured potency or affinity are listed apart.
# Columns and labels:
# [1] = system: Staphylococcus aureus; conditions: Concentration 32 ug.mL-1;; ASSAY_TEST Inhibition of Bacterial Growth; detection method Absorption (OD600); MEDIA CAMHB; plate type 384well; NBS; CORNING #3640; time 18 hr
# [2] = system: Escherichia coli; conditions: Concentration 32 ug.mL-1;; ASSAY_TEST Inhibition of Bacterial Growth; detection method Absorption (OD600); MEDIA CAMHB; plate type 384well; NBS; CORNING #3640; time 18 hr
SMILES,Inhibition [1] [%],Inhibition [2] [%]
COc1cccc(-n2ccn3c(SCC(=O)c4cc(C)c(C)cc4C)nnc3c2=O)c1,15.67,-4.7
COc1ccc(CN(c2ccc(F)cc2)S(=O)(=O)c2cccn3cnnc23)cc1F,11.25,-4.31
CCOC(=O)c1ccc(NC(=O)Cn2nc3c4cc(-c5ccc(C)c(C)c5)nn4ccn3c2=O)cc1,3.76,-8.53
CCOc1ccc(NC(=O)Cn2nc3c(Sc4ccc(C)cc4C)nccn3c2=O)cc1,0.32,-7.3
Cc1cccc(Oc2nccn3c(=O)n(CC(=O)Nc4cccc(C(F)(F)F)c4)nc23)c1C,4.71,-4.64
Cc1ccc(NC(=O)Cn2c(=O)c3nnc(C(C)C)n3c3ccccc32)c(C)c1,15.48,8.06
CCOc1ccc(C(=O)CSc2nnc3c(=O)n(-c4cccc(OC)c4)ccn23)cc1,5.74,-13.86
Cc1cc2nn(CC(=O)Nc3cccc(F)c3)c(=O)n2c(Nc2ccc(F)c(C)c2)n1,-1.56,-7.72
Cc1cc(C)c(C(=O)CSc2nnc3c(=O)n(-c4ccc(F)c(F)c4)ccn23)cc1C,17,-3.21
O=C(Cn1nc2c3cc(-c4ccc(Cl)cc4)nn3ccn2c1=O)Nc1ccc(F)cc1,7.29,4.85
O=C(Cn1nc2c(SCc3ccccc3)nccn2c1=O)NC1CCCC1,-2.71,0.2
Cc1cccc(C)c1NC(=O)CSc1nc2ccccc2n2c(C)nnc12,11.69,-4.17

# From ChEMBL document CHEMBL4513146, “CO-ADD screening of Karazin Kharkiv National University (Ukraine) compounds”
